Sampled rows, rich in hits. Any-hit rate of the full collection: about 17%.
ATXN2 expr inh: inhibitors of ATXN2 expression | AID 1745845 | 360,000 tested, 0.72% active | Potency, µM (titrated, usually from 57 µM), inactives show top-dose activity change, negative = inhibition, hits mostly inhibitors | HEK-293 ATXN2-luciferase reporter, luminescence, 24 h; note: % is set by controls: 0 for no effect and ±100 for the full control effect; nearly all actives have a fitted effect of over 55% in size
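qHTS (up to 57 uM final) was run with 24 h compound exposure of reporter cells at 37 °C. Each well was multiplexed: SteadyGlo luminescence measured ATXN2-luciferase expression after a fluorogenic Gly-Phe-AFC viability readout (25 uM final).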
TGFb inhibitor: blocks TGF-b signaling; Potency, µM (series often up to 46.1 µM), for the others: at the top dose activity, negative = inhibition, usual class: inhibitors; HepG2 CAGA-GFP TGF-b/SMAD3 reporter, GFP fluorescence, 18 h; TGF-beta stimulated, 500 pg/mL final; AID 588855; 410,000 tested, 1.2% active; note: % is set by controls: 0 for no effect and ±100 for the full control effect; nearly all actives have a fitted effect of over 65% in size
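HEPG2 CAGA-GFP, 1000 cells/well; 2 h settle, 37 C; cpd via pin tool; TGF-b 500 pg/mL final; 18 h, 37 C; GFP imaging ex488/em500-530; %Activity normalised to -TGF-b and +DMSO controls; CRC fit, curve class.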
HepG2 tox: HepG2 cytotoxicity, counter-screen for TGF-b inhibitors. Potency, µM (doses to about 46.1 µM), inactives show top-dose activity change, negative = cytotoxicity, most hits filed as cytotoxic. HepG2 CAGA-GFP viability, ATP luminescence, 18 h. AID 588856. 410,000 tested, 0.76% active
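CellTiter-Glo luminescence gave cytotoxicity after 18 hours at 37 degrees C. The cells were HepG2 CAGA-GFP in 1% FBS DMEM, stimulated with 500 pg/mL TGF-beta after compound addition. %Activity was normalised to no-cell wells (complete cell-killing) and DMSO (no toxicity), and curves were fitted and classified.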
DT40 TDP1 no CPT: qHTS for Inhibitors of human tyrosyl-DNA phosphodiesterase 1 (TDP1): qHTS in cells in absence of CPT; AID 686978, 2013; Potency, µM (titrated, usually from 46.2 µM), for inactives: at the highest dose activity change, negative = growth inhibition, usual class: inhibitors; 420,000 tested, 15% active; DT40 Tdp1-/- hTDP1 cells, no CPT, ATP luminescence, 48 h; note: % is set by controls: 0 for no effect and ±100 for the full control effect; nearly all actives have a fitted effect of over 55% in size
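Chicken DT40 Tdp1-/- cells stably complemented with human TDP1 were seeded at 400 cells/well with DMSO in place of 20 nM camptothecin. After compound pinning, cells grew at least 48 hr at 37 °C; viability read by CellTiter-Glo luminescence.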
TDP1 cell CPT: growth inhibition of DT40 Tdp1-/-;hTDP1 cells with camptothecin (screen for TDP1 inhibitors); chicken DT40 Tdp1-/-;hTDP1 cells + 20 nM CPT, ATP luminescence, 48 h; Potency, µM (series often up to 46.2 µM), for inactives: at the highest dose activity change, negative = growth inhibition, most hits filed as inhibitors; 420,000 tested, 12% active; AID 686979; note: % is set by controls: 0 for no effect and ±100 for the full control effect; nearly all actives have a fitted effect of over 55% in size
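Cell growth measured by CellTiter-Glo luminescence after a minimum 48 h, 37 C compound exposure with 20 nM CPT in Tdp1-knockout DT40 cells stably expressing hTDP1, seeded 400/well; qHTS titration format.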
S2 tox: cell viability loss in ATXN counter-screen; AID 651635; S2 cells (HEK-293 line with an ATXN2-luciferase reporter) viability, CellTiter-Fluor protease fluorescence, 24 h; Potency, µM (doses to about 56.7 µM), hits mostly cytotoxic; 400,000 tested, 0.49% active; note: nearly all actives have a fitted effect of over 40% in size
* = called active by the depositor; i = inactive; u = inconclusive; x = no result given; [ ] = remark or other dose. Calls come from the whole dose curve; as a rule, active = well fitted curve in the direction sought with a large enough effect; inconclusive = small, poorly fitted or top-dose-only effect, or another doubt; inactive = no such curve, though single readings can be large; an effect the other way counts as inactive or inconclusive. Potency is the fitted concentration of half-maximal effect.

SMILES | ATXN2 expr inh | TGFb inhibitor | HepG2 tox | DT40 TDP1 no CPT | TDP1 cell CPT | S2 tox
O=C(CNC(=O)Cc1ccccc1)NCC(=O)OCC(=O)c1cccc2ccccc12 | 1.6% | 3.0% | -4.2% | 17.8µM* | u | i
COc1cc(-c2cc(-c3ccc(F)cc3)nc(N)c2C#N)ccc1O | -5.5% | 1.5% | 6.2% | u | u | i
CCc1ccc(S(=O)(=O)N/N=C\c2ccc3c(c2)OCO3)cc1 | -9.3% | -3.8% | -5.7% | -3.0% | -3.8% | i
COc1cccc(Nc2nc(C(N)C3CCCCC3)cs2)n1 (stereo not given) | 0.0% | u | 15.8µM* | 23.1µM* | u | x
CCOC(=O)Cc1csc(NC(=O)/C=C/c2ccc(Cl)cc2)n1 | -29.0% | -21.0% | -12.2% | u | 18.4µM* | i
CCN(CC)S(=O)(=O)c1ccc(N/N=C(\C)c2ccc3c(c2)OCO3)c([N+](=O)[O-])c1 | -30.7% | -1.6% | 4.6% | 14.6µM* | u | i
CCOC(=O)/C=C1/SCC(=O)N1CCOc1cccc(Br)c1 | -14.9% | 10.8% | 10.7% | -6.5% | -3.7% | i
COc1ccc(-c2ccc(C(=O)Nc3cccc(N(C)C)c3)c3occc23)c(C)c1 | 6.5% | 5.9% | -21.4% | u | u | i
COc1ccc(Cc2nnc3n2N=C(c2cc4ccccc4o2)CS3)cc1OC | 4.0% | -7.4% | -0.2% | u | u | i
C#CCN(Cc1nc(N2CCOCC2)c2ccc(Cl)cc2n1)Cc1ccco1 | x | x | x | u | 25.8%[9.04 µM] | i
CCOC(=O)C1=CN(Cc2cccc(-c3cccnc3)c2)S(=O)(=O)N(CC)C1C (stereo not given) | -3.9% | -20.6% | -32.9% | u | u | u
Cc1ccc(-c2nnc(Nc3ccc(S(N)(=O)=O)cc3)c3ccccc23)cc1S(=O)(=O)N1CCOCC1 | 2.0% | -1.1% | -46.1% | u | 16.4µM* | i
Clc1cccc(C2CCN(Cc3nc(CC4CC4)no3)C2)c1 (stereo not given) | 3.2% | -14.5% | -22.6% | -15.1% | -11.0% | i
COc1ccc(-c2nc3ccc(C(=O)NCCCN4CCOCC4)cc3nc2-c2ccc(OC)cc2)cc1 | x | u | -96.8% | 23.1µM* | u | i
CCOC(=O)N1CCc2c(sc(NCc3ccc(N(C)C)cc3)c2C(=O)Nc2ccccc2OCC)C1 | -15.3% | -27.4% | -21.3% | 8.2µM* | u | i
CCOc1ccc(CNCc2c(C(=O)O)c(C)n(Cc3c(F)cccc3Cl)c2C)cc1OC | -11.2% | -12.4% | -16.7% | u | u | i
O=C(N/N=C/c1cccc(O)c1)c1ccccc1O | 6.2% | 6.4% | -18.7% | 0.9% | 2.3% | i
NC(=O)NC(=O)CC1S/C(=N/N=C2/NC(=O)CS2)NC1=O (stereo not given) | -15.4% | -0.8% | 5.6% | 10.3% | 8.1% | i
COc1ccc(Nc2cc(C)nc3ccc(C)cc23)cc1 | x | -23.4% | -39.7% | 16.4µM* | u | u
O=C(C[C@H]1CC[C@H]2[C@@H](COC[C@@H](O)CN2S(=O)(=O)c2ccccc2)O1)N[C@@H]1CCN(Cc2ccccc2)C1 | x | x | x | -6.8% | 4.4% | x
COc1ccc(Cl)cc1C(=O)Nc1ccc(-c2nnc3n2CCCCC3)cc1 | -28.8% | u | -5.5% | u | u | i
COc1ccc(Br)cc1C1NC(c2ccc3c(c2)OCO3)=CC(c2cc(Cl)ccc2O)N1 (stereo not given) | x | u | 11.2µM* | x | x | x
CCOC(=O)NN=C1c2ccccc2-c2ccccc21 | -24.2% | 3.9% | -20.8% | u | u | u
Cc1cc(Nc2cccc(Cl)c2)nc2ccc(NC(=O)Cc3ccc(Cl)cc3)cc12 | u | u | -44.2% | u | 18.4µM* | i
CC(C)c1ccc(OC(=O)c2cccc(S(=O)(=O)N3CCN(C)CC3)c2)cc1 | -6.1% | -2.4% | -33.6% | 18.4µM* | u | i
SMILES | ATXN2 expr inh | TGFb inhibitor | HepG2 tox | DT40 TDP1 no CPT | TDP1 cell CPT | S2 tox
Cc1ccc(NC(=O)CCc2nc3cccnc3n2-c2ccccc2)cc1 | -15.8% | -2.0% | -13.9% | u | u | i
CCN(CC)Cc1c(NC(=O)c2ccccc2)sc(C)c1C | 48.8% | -19.3% | -16.1% | u | -4.3% | i
CC(C)c1ccccc1NC(=O)COC(=O)/C=C/c1cccc([N+](=O)[O-])c1 | -2.5% | 1.6% | -0.1% | u | u | i
CCCS(=O)(=O)Nc1cc(-c2cn3ccc(C)cc3n2)ccc1C | x | x | -32.9% | u | -7.1% | x
COc1ccc(-c2cn3ccccc3n2)cc1OC | 6.8% | -20.4% | -55.6% | u | u | i
O=C(NCc1ccccc1)C(=O)Nc1c2c(nn1-c1ccccc1)CSC2 | 0.9% | u | -30.2% | 18.4µM* | 16.4µM* | i
Cc1ccccc1NC(=O)c1ccccc1OCC(=O)Nc1ccc(Br)cc1 | x | u | -2.0% | 14.1µM* | u | x
CCCc1[nH]nc2c1C(c1ccc(OC)c(CSC3=NCCS3)c1)C(C#N)=C(N)O2 (stereo not given) | -11.0% | u | -26.8% | 20.6µM* | u | i
Cn1nc(C(=O)NCC2COc3ccccc3O2)c2ccccc2c1=O (stereo not given) | -6.4% | -3.7% | -18.1% | 20.6µM* | 23.1µM* | i
Cc1ccc(C(CC(=O)O)NC(=O)c2ccc(S(=O)(=O)N3CC(C)OC(C)C3)cc2)cc1 (stereo not given) | u | -12.2% | -1.7% | -1.5% | -1.0% | i
COc1cccc(NC(=O)COc2cccc(-n3cnnn3)c2)c1 | -18.7% | 12.8% | 7.9% | 10.5% | 0.7% | i
COc1ccc(C)cc1NC(=O)CC(NC(C)=O)c1ccccc1 (stereo not given) | -11.2% | 0.5% | 3.2% | 17.4% | -8.7% | i
COc1ccc(CCNC(=O)CN(C)S(=O)(=O)c2ccc(OC)cc2)cc1 | -1.9% | -2.6% | -13.1% | -23.4% | 3.2% | i
O=C(NCCc1ccccc1)c1cccc(NC(=O)C2CCCC2)c1 | 46.3% | 1.0% | 2.0% | -17.8% | -6.1% | i
COc1cc(/C=C2\N=C(C)OC2=O)cc(Cl)c1OC(C)=O | -3.6% | 1.2% | -1.4% | u | 14.6µM* | i
COc1ccc([C@H]2CC(=O)C=C(c3cccc(C(C)C)c3)C2)cc1OC | -34.7% | u | -35.7% | 16.4µM* | 20.6µM* | u
